Legend:
Assay in all cases: log2 ratio of Biotin-Ahx-Ub-VS probe labelling (fragment/DMSO); higher = less target engagement (more negative = stronger competition), active = hit call of the paper (q ≤ 0.05, log2 ratio ≤ -1)
Conditions in all cases: compound concentration: 200 uM; treatment time: 3 h
[1] = target: USP34 (UniProt Q70CQ2)
How it was run: (§1)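 Fragment (200 µM) or vehicle was incubated for 3 h with triplicate HEK293T lysate samples of 495 µg, which were then treated with Biotin-Ahx-Ub-VS at 0.5 µM final for 1 h. Labelled DUBs were enriched on NeutrAvidin, digested with LysC and trypsin, and analysed by diaPASEF LC-MS/MS. Values are average log2 fragment/vehicle ratios from an unpaired t-test on global-median-normalised Spectronaut label-free quantities, using proteins with ≥2 unique peptides.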

[2] = target: T1, USP36 (UniProt Q9P275)
T1 sequence (whole entry): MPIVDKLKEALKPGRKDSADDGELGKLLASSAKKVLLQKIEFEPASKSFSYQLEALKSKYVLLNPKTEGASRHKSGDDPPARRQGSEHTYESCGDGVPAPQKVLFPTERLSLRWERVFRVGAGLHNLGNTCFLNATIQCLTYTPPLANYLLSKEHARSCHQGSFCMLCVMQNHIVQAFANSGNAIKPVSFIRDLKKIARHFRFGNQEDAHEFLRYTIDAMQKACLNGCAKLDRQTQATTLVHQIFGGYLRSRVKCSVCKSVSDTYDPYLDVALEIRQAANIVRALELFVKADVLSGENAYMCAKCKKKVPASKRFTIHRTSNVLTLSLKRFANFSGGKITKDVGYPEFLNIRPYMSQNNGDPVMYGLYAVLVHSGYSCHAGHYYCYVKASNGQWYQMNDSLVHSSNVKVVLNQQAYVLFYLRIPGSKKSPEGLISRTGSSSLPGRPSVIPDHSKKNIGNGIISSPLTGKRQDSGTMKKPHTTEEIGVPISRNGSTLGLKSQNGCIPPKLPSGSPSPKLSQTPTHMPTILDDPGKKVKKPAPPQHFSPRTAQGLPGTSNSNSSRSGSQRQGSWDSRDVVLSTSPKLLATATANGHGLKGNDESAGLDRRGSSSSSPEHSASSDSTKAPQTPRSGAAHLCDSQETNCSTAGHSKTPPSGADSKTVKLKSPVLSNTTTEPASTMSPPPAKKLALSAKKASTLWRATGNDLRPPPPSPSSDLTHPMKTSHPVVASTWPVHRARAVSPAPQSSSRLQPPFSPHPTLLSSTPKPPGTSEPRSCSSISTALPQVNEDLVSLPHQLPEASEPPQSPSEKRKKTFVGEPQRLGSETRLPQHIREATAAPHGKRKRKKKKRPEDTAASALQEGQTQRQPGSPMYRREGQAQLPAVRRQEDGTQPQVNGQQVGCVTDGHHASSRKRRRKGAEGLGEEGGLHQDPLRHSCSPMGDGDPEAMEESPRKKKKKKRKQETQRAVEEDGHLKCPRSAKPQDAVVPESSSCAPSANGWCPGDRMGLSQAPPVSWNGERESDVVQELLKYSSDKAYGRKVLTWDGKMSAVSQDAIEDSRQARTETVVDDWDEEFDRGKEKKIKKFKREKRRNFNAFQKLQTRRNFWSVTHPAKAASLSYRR
How it was run: as §1

[3] = target: T2, USP38 (UniProt Q8NB14)
T2 sequence (whole entry): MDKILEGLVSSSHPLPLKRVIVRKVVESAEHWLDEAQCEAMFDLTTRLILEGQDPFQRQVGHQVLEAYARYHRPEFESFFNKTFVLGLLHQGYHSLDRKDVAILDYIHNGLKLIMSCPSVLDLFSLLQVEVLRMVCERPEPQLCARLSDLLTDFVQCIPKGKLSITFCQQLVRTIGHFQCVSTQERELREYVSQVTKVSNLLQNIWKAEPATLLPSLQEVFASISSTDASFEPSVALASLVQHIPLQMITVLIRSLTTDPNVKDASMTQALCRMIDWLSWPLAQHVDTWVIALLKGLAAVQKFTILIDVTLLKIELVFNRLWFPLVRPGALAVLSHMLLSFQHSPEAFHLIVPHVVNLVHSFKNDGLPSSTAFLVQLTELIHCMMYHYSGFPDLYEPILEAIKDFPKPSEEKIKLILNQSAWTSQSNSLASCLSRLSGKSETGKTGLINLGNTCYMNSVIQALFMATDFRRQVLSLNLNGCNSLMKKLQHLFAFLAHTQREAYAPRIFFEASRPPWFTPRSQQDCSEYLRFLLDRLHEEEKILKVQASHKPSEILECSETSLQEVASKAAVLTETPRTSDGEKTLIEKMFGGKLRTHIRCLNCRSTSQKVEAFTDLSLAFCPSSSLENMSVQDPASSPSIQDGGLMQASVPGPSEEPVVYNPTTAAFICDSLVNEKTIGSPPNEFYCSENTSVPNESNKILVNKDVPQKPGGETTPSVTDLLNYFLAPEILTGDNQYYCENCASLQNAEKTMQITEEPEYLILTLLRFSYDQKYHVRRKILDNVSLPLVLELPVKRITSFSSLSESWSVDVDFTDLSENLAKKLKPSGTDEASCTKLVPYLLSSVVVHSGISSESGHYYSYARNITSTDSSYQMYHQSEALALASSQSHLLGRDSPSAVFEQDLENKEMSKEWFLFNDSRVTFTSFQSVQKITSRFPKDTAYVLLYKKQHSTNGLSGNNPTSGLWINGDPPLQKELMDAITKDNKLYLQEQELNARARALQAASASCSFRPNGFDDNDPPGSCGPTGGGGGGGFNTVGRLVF
How it was run: as §1

[4] = target: T3, USP39 (UniProt Q53GS9)
T3 sequence (whole entry): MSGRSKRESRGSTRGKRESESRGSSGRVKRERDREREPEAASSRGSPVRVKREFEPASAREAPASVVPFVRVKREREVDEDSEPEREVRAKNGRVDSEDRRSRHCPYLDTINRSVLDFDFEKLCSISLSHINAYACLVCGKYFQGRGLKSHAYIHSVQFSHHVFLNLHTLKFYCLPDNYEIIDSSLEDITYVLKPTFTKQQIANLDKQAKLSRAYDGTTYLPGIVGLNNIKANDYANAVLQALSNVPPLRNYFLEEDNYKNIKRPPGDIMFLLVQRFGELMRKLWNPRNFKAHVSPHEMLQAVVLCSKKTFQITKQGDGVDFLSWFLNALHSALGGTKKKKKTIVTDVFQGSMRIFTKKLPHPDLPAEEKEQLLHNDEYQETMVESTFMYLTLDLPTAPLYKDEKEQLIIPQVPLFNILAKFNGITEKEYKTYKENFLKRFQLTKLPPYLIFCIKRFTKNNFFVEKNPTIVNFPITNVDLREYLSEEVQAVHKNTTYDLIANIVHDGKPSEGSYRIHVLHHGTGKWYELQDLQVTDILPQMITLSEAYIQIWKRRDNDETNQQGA
How it was run: as §1

[5] = target: T4, USP4 (UniProt Q13107)
T4 sequence (whole entry): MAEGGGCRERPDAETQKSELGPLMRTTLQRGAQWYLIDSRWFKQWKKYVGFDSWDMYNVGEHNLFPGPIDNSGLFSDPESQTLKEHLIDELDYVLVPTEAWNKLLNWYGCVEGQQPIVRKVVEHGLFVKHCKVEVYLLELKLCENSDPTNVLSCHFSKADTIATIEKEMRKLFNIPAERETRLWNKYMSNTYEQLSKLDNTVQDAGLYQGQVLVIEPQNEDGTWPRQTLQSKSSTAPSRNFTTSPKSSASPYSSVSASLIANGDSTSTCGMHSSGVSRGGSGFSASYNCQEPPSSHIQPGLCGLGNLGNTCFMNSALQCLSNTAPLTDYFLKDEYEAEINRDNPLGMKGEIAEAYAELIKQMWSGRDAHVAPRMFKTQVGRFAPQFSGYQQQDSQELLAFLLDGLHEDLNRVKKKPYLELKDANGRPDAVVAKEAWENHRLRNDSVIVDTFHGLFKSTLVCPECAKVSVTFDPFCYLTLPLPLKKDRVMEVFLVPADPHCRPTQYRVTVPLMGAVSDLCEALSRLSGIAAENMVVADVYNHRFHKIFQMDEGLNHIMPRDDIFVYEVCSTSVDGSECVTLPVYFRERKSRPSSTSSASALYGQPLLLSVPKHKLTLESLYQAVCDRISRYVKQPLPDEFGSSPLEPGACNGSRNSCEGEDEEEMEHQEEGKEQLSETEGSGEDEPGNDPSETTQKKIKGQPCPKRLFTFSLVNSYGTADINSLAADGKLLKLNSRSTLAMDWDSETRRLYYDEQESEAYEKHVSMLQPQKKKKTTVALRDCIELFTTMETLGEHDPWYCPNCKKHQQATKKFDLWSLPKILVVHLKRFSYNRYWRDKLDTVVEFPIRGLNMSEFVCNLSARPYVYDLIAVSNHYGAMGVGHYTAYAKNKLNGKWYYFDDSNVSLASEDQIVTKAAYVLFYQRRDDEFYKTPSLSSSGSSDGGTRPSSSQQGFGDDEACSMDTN
How it was run: as §1

Measured: log2 ratio of Biotin-Ahx-Ub-VS probe labelling

USP34, sequence (Q70CQ2 whole entry, the tested form may be a part): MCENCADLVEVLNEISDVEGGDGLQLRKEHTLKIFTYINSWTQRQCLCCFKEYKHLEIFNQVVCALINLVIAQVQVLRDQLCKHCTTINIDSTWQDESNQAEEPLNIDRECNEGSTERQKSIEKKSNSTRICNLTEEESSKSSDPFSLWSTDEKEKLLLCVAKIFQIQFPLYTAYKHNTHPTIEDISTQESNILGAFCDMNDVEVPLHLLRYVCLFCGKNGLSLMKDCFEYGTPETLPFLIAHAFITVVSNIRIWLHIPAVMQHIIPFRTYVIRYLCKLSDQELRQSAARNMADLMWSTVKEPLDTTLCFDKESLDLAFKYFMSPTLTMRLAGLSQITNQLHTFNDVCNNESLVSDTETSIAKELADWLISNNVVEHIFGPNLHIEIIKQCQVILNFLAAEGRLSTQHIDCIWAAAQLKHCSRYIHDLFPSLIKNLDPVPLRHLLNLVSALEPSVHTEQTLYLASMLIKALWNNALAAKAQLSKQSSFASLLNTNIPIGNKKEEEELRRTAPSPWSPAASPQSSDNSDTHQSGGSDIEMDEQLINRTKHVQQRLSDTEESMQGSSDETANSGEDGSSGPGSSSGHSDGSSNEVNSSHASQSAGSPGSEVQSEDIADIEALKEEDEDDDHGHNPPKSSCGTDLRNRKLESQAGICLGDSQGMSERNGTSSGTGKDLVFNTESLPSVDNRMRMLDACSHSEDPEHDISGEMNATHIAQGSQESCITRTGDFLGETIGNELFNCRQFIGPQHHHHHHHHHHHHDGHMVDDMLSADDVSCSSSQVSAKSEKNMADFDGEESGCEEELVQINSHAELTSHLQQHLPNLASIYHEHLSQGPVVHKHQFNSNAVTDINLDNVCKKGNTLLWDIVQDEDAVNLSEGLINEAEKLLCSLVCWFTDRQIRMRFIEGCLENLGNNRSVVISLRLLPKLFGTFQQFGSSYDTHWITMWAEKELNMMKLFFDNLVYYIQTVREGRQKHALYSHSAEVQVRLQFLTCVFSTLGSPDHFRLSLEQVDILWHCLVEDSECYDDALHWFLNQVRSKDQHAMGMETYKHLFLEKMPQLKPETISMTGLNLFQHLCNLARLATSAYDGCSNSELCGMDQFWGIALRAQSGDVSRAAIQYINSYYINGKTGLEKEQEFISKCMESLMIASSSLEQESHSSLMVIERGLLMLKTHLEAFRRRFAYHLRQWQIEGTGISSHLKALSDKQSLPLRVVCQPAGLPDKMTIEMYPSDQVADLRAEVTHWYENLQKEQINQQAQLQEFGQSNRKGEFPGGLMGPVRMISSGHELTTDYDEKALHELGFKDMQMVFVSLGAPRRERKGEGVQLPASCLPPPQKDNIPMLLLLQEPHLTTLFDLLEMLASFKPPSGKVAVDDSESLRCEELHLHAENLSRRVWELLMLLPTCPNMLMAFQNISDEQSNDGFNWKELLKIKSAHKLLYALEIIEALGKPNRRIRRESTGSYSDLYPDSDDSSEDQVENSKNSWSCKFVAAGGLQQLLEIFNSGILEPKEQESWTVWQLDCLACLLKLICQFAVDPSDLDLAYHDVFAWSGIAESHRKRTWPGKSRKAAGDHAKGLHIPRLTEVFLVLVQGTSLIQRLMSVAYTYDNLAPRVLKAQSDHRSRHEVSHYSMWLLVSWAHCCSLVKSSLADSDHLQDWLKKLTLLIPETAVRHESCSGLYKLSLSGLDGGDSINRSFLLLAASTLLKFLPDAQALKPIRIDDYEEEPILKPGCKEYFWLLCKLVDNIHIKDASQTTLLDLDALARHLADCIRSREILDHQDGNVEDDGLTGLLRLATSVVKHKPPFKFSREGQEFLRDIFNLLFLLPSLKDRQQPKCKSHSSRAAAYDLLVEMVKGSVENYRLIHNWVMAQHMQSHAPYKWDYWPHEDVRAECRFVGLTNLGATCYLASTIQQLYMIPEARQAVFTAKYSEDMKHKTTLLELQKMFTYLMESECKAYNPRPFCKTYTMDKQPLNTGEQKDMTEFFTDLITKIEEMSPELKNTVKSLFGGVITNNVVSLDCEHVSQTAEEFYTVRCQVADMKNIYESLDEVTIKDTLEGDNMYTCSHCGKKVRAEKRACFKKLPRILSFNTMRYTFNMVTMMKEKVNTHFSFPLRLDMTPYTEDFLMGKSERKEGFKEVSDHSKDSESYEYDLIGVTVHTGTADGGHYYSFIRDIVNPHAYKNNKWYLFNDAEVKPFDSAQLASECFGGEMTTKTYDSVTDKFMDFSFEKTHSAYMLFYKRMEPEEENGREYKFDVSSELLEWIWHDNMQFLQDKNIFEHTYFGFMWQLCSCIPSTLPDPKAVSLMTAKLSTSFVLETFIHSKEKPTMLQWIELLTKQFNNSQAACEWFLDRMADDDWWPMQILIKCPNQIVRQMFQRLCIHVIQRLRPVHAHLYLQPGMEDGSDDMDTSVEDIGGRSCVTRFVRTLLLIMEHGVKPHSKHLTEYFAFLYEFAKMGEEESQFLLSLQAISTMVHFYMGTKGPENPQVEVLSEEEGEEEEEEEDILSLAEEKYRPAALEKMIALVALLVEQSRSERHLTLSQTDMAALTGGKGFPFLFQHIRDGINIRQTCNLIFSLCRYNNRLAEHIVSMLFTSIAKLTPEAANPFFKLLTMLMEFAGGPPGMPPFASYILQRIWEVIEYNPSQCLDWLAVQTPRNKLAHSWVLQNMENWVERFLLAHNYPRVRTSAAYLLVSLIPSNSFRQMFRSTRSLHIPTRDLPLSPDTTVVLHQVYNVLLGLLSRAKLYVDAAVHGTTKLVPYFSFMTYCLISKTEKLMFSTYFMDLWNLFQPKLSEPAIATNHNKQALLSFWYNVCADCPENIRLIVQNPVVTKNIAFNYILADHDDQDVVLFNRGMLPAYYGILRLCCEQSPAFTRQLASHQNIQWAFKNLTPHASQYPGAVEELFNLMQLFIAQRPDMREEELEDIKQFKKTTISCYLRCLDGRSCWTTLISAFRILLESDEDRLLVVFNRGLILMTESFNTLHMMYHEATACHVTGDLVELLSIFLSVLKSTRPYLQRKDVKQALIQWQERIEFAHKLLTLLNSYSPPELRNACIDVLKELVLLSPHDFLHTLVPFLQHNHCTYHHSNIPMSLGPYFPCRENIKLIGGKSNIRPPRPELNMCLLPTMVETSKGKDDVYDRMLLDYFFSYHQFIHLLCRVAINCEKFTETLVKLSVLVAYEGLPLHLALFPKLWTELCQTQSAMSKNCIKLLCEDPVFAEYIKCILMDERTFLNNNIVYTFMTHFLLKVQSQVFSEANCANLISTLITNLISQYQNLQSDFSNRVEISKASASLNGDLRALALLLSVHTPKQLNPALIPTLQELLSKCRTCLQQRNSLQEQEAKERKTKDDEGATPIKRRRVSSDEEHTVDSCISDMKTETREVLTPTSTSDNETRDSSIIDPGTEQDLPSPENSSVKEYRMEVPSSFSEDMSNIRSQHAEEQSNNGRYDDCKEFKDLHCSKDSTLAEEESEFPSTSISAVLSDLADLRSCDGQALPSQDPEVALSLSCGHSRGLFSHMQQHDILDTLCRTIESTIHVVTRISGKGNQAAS

O=C(CCl)NC1CCCCNC1=O (stereo not given)
inactive: [1] -0.126 | [2] -0.314 | [3] -0.0226 | [4] 0.0502 | [5] -0.25

Source: the supplement of paper PMC11732987, “Enantioselective OTUD7B fragment discovery through chemoproteomics screening and high-throughput optimisation” (Communications Chemistry, 2025)
